# Experimental data taken from PubChem BioAssay AID2205 (University of Pittsburgh Molecular Library Screening Center, 2009).
# The campaign covered roughly 200,000 compounds. About 1,600 (0.8%) were called active.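 How the source made its calls: active means plate Z-score above 3 for both tubulin-high and condensed-nucleus cell shares, with cell loss under 80%, at 10 µM; inactive means the rest, inconclusive results apart.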 The list comes from a sample in which actives are over-represented; it also holds similar structures and randomly drawn compounds.
# Test: microtubule stabilizers in HeLa cells, primary screen, imaging, high-content imaging (AID 2205);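 on % tubulin-high responders: anti alpha tubulin signal scored within the nucleus-defined area of each cell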;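 on toxicity: 0% = mean cell density of plate MIN control wells and 100% = no cells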
# Settings: HeLa tubulin immunostaining HCS, 24 h, at 10 µM; % Hoechst-high responders: measured here: nuclear condensation Hoechst responders, stronger effect = higher value, share of cells brighter than vehicle mean+2SD; % tubulin-high responders: stronger effect = higher value, share of cells brighter than vehicle mean+2SD; toxicity: measured here: cytotoxicity by cell density
SMILES,% Hoechst-high responders,% tubulin-high responders,toxicity
CN(NC(=O)c1ccccc1)c1nc2ccccc2nc1C(F)(F)F,38%,48.6% (active),33.5%
CCCCNC(=O)CSc1nc2n[nH]c(C)c2c(=N)n1-c1cccc(Cl)c1C,2.38%,2% (inactive),5.31%
O=C(CN1CCC(O)(c2ccccc2)CC1)Nc1ccc2c(c1)OCCO2,1.61%,5.34% (inactive),10.9%
Cc1ccccc1C(=O)Nc1ccc(N2CCCCCC2)cc1,34.7%,13.1% (active),28.4%
COc1ccccc1OCCNC(=O)c1cc([N+](=O)[O-])cc([N+](=O)[O-])c1,1.79%,2.35% (inactive),4.5%
Cc1ccc(S(=O)(=O)N(C)C)cc1NC(=O)c1ccccc1Br,2.26%,1.77% (inactive),6.59%
COc1ccc(C)cc1NC(=O)CSc1nnc(CC(=O)Nc2ccccc2F)n1C,1.3%,2.49% (inactive),3.08%
CC(C)(C)c1nc2ccccc2c(=O)n1N1C(=O)c2ccccc2C1=O,13.9%,28.9% (active),37.9%
CCc1ccccc1NC(=O)Cc1cn(C)c2ccccc12,1.88%,2.42% (inactive),1.32%
CCc1nc2ccccc2c(C(=O)NCc2ccc(OC)cc2)c1C,2.73%,2.02% (inactive),5.3%
Cc1c(/C=N/N2C(=O)C3C4C=CC(C4)C3C2=O)c2ccccc2n1C (configuration not stated),1.92%,5.53% (inactive),6.18%
Cc1ccc(-n2c(C)cc(C(=O)CSc3nnc4ccccn34)c2C)cc1,2.88%,3.52% (inactive),5.15%
Cc1nnc(NC(=O)CSc2nccn2-c2cccc(C)c2C)s1,21%,19.7% (active),64.4%
CCc1cc2cc(OC)ccc2nc1SCC(=O)Nc1cc(OC)c(OC)cc1C(=O)O,1.91%,2.13% (inactive),7.82%
COc1cccc(CN(C)CC(=O)Nc2sc3c(c2C#N)CCC3)c1,1.26%,3.67% (inactive),4.57%
Cc1ccc2nc(-c3ccccn3)cc(C(=O)Nc3ccc4c(c3)OCO4)c2c1,2.11%,3.85% (inactive),5.75%
Cc1c(/C=N\NC(=O)c2cc3ccccc3o2)c2ccccc2n1C,21.2%,38.7% (active),75.1%
Cc1ccc(NC(=O)CC2S/C(=N/N=C3\CCCc4ccccc43)NC2=O)cc1 (configuration not stated),2.08%,1.84% (inactive),8.37%
CCOC(=O)CC(NC(=O)C1c2ccccc2Oc2ccccc21)c1ccc(C)cc1 (configuration not stated),1.91%,1.78% (inactive),3.3%
O=C(c1cn(-c2ccccc2)nc1-c1cc2ccccc2oc1=O)N1CCOCC1,1.17%,1.1% (inactive),0.611%
COc1ccc(C2NC(=S)NC3=C2CCc2ccccc23)cc1OC (configuration not stated),3.43%,3.22% (inactive),5.09%
COC(=O)Cc1ccc(NC(=S)NCc2ccccc2)cc1,2.07%,4.23% (inactive),9.97%
N#CC1=C(N)Oc2c(sc3ccccc23)C1c1ccco1 (configuration not stated),55.7%,24.9% (active),32.3%
Cc1cccc(C)c1NC(=O)CSc1ccc([N+](=O)[O-])cn1,2.4%,2.2% (inactive),2.93%
Cc1cccc(C(=O)Nc2ccccc2C(=O)NCc2cccnc2)c1,2.76%,2.92% (inactive),4.59%

SMILES,% Hoechst-high responders,% tubulin-high responders,toxicity
Cc1ccc(COc2ccc(/C=N/NC(=O)CN3CCCCC3)cc2)cc1,2.2%,1.76% (inactive),4.99%
C=CCOC(=O)C1=C(C)NC(SCC(=O)OCC)=C(C#N)C1c1ccc(C)cc1 (configuration not stated),1.55%,2.42% (inactive),8.87%
Cc1ccc2nc(-c3ccncc3)cc(C(=O)Nc3ccc(OC(F)F)cc3)c2c1,37%,13.9% (active),27.1%
COCC(C)n1c(C)cc(C(=O)COc2ccc(C)nc2[N+](=O)[O-])c1C (configuration not stated),1.67%,1.5% (inactive),6.06%
O=C(N/N=C/c1ccc(OCC2COCCO2)cc1)c1ccc(Br)cc1 (configuration not stated),1.72%,2.47% (inactive),8.95%
CCOc1cccc(-n2nnnc2-c2ccc(OC)cc2)c1,43.4%,37.6% (active),41.8%
O=C(CCn1ccc([N+](=O)[O-])n1)Nc1nccs1,2.43%,6.18% (inactive),8.86%
COc1ccc(NC(C(=O)Nc2cccc(C(C)=O)c2)c2ccccc2)cc1 (configuration not stated),4.94%,2.7% (inactive),7.43%
CCN(CC)C(=O)C(=O)c1cn(CC(=O)NCc2ccc3c(c2)OCO3)c2ccccc12,2.88%,3.53% (inactive),7.75%
Nc1c(C(=O)O)cnn1-c1ccccc1,1.87%,1.93% (inactive),3.6%
CC(C)OCCCNC(=O)c1cc(Sc2ccc(F)cc2)nc2ccccc12,1.81%,1.25% (inactive),6.52%
NC(=O)c1ccccc1N(Cc1ccccc1)S(=O)(=O)c1ccccc1,0.852%,1.16% (inactive),4.6%
COc1ccc(-n2nnnc2-c2nc3ccccc3s2)cc1,2.51%,4.84% (inactive),1.66%
Cc1csc(NC(=O)Nc2ccccc2[N+](=O)[O-])n1,2.72%,1.89% (inactive),4.62%
Fc1ccc2c(c1)C(c1cccnc1)=NNC(c1cccs1)=N2,34.4%,13.2% (active),33.1%
CCCCc1cc2c(s1)CCCC/C2=N/O,1.99%,5.07% (inactive),0.0044%
Cc1ccccc1NCC(=O)N/N=C\c1ccc([N+](=O)[O-])s1,2.71%,2.44% (inactive),1.44%
CCOc1ccc(NC(=S)N2CCC(N(C)CC3CCCO3)CC2)cc1 (configuration not stated),1.17%,2.22% (inactive),7.25%
COc1ccccc1Nc1nc(N)nc(CN(C)C2CCCCC2)n1,1.52%,3.4% (inactive),5.42%
Cc1ccc(Nc2nnc(SCc3ccccc3)s2)cc1,1.53%,1.84% (inactive),10%
O=c1cc(N2CCCCC2)c(-c2ccccc2)nn1Cc1cccc(F)c1,0.91%,7.03% (inactive),4.95%
CCCCn1c(N)c(N(CC)C(=O)/C=C/c2ccco2)c(=O)[nH]c1=O,2.6%,6.6% (inactive),4.9%
CN(NC(=O)c1ccccc1F)c1nc(C(F)(F)F)nc2ccccc12,59.1%,12.1% (active),32.2%
O=[N+]([O-])c1cccc(Nc2c3ccccc3nc3ccccc23)c1,32.2%,22% (active),46.2%
